Measured potencies and affinities stand elsewhere. Values without a mark were called inactive.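 The calls were made as follows: active = every replicate test run called active, with the signal dropping as expected and potency within twice the top valid dose; inconclusive = test runs disagree, or a flat partial drop or poor fit; inactive = every test run inactive, or effect opposite to expected.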

This is an account of results in PubChem BioAssay.

A short description of this assay: PAX8 transcriptional activity inhibition in RMG-I – RMG-I cells, luciferase, cherry-pick, dose response (AID 687027). As to conditions: RMG-I TPO-Luc reporter, SteadyGlo luminescence, 24 h; series mostly up to 35 µM; activity change, negative = inhibition: at the top concentration.
For the compound `CCCCCC(=O)N/N=C(\C)c1ccc(N2CCCCC2)cc1`, the “activity change, negative = inhibition” value is 59.7%.

As for `CN(C(=O)COC(=O)C1CCN(S(=O)(=O)c2c(Cl)cccc2Cl)CC1)C1CCS(=O)(=O)C1` (stereo not given), the “activity change, negative = inhibition” value was -18.9%. As for `O=[N+]([O-])c1cc(-c2nnc(-c3ccccc3)o2)ccc1Oc1ccc(Cl)cc1`, the figure is 86.4% [at 16 µM]. As for `CC(=O)C1=C(O)C(=O)N(CCc2ccccc2)C1c1ccccc1[N+](=O)[O-]` (stereo not given), the figure is -20.3%; as for `CN1CCN(C(=S)Nc2ccc(Cl)c(Cl)c2)CC1`, -25.3%; as for `OCC1CCCN(C(=S)Nc2ccc(OC(F)F)cc2)C1` (stereo not given), 94%.

With `Cc1ccc(NC(=O)c2c([N+](=O)[O-])c(C(C)(C)C)nn2C)c(C)c1`, the “activity change, negative = inhibition” value is 0.92%. As for `CCCNC(=O)COC(=O)/C=C/c1ccco1`, the figure is -5.67%; as for `COc1ccc(NC(=O)C[C@H]2C(=O)N(c3ccc(OC)cc3)C[C@@H]2C)cc1`, -17.4%; as for `Oc1ccc(F)c2cccnc12`, -31.1%. `C[C@@H]1CN([C@@H](C)CO)C(=O)CCCn2nncc2CO[C@H]1CN(C)S(=O)(=O)c1ccc(Cl)cc1`: the “activity change, negative = inhibition” value is -15.7%. As for `Cc1cc(C)c2c(c1)/C(=N/NC(=O)c1cc(C)oc1C)CCC2`, the figure is -8.16%. For `Cc1ccc2nc(-c3ccc(NC(=S)NC4CC(C)(C)NC(C)(C)C4)cc3)sc2c1`, the “activity change, negative = inhibition” value was 198%. The same measure for `COc1ccc(C(C)NC(=O)c2ccc(Br)cc2)cc1OC` (stereo not given): -7.73%. As for `Cc1ccc(-c2ccc([C@@H]3[C@H](CO)N4CCCCN(C(=O)Nc5cccc(F)c5)C[C@@H]34)cc2)cc1`, the figure is 2.39% [at 16 µM].

Take `O=C(NCC1CCCO1)C(=O)NCC(c1ccco1)N1CCN(c2ccccc2)CC1` (stereo not given): the “activity change, negative = inhibition” value was -27.6%. As for `COc1ccc(C(=O)NC(=S)NNC(=O)COc2ccccc2)cc1`, the “activity change, negative = inhibition” value is -26.6%. The same measure for `Cc1cnc(NC(=O)CSc2nnc(C)n2N)s1`: -0.284%; for `CCN1CCN(c2nc(-c3cccs3)nc3ccccc23)CC1`: 56.3%. With `Cc1ccc(/C=C/C(=O)N2CCN(c3cccc(C(F)(F)F)c3)CC2)cc1`, the “activity change, negative = inhibition” value was -13.2%. On to `CN(C)CC#Cc1ccc([C@@H]2[C@H](CO)N3CCCCN(C(=O)Nc4ccc(F)cc4)C[C@@H]23)cc1`, for which the “activity change, negative = inhibition” value was -16%. The same measure for `O=C(Cc1nnc(NC(=O)c2ccccc2)s1)N/N=C/c1ccco1`: -7.05%; for `COc1ccc(C)cc1NC(=O)C1CCCN(S(=O)(=O)c2cccc3nonc23)C1` (stereo not given): -14%; for `CC(C)(C)OC(=O)[C@H](Cc1ccccc1)NC(=O)c1nc[nH]c1C(=O)N[C@@H](Cc1ccccc1)C(=O)OC(C)(C)C`: -24.7% [at 8 µM]. As for `C[C@H](CO)N1C[C@H](C)[C@@H](CN(C)C(=O)Nc2ccnc(N3CCOCC3)c2)OCc2cnnn2CCCC1=O`, the figure is 1.7%; as for `CCCCCCCCNC(=O)c1cnccn1`, 33.2%; as for `Cc1nnc(N/N=C/c2cccc(C(F)(F)F)c2)n1N`, -14.5%. For `O=C(NCc1ccc(F)cc1)C1(c2cccs2)CCOCC1`, the “activity change, negative = inhibition” value was -6.83%.

Take `Cn1ccnc1SCc1nc2c(cnn2-c2ccccc2)c(=O)[nH]1`: the “activity change, negative = inhibition” value is 3.06%.

Turning to `O=C(NNC(=O)c1cccc2ccccc12)c1cccc(F)c1`, the “activity change, negative = inhibition” value is 15.1%. As for `O=C(/C=C/c1ccc(Cl)cc1Cl)N1CCN(c2ccccc2[N+](=O)[O-])CC1`, the “activity change, negative = inhibition” value was -21.5%.

Take `COc1ccc(C(=O)N/N=C/c2ccc(OC(=O)c3cccs3)cc2)cc1`: the “activity change, negative = inhibition” value is 47.2%. As for `O=C(Cc1cccs1)N/N=C/C=C/c1ccccc1`, the figure is 37%. As for `CO[C@@H]1CN(C)C(=O)c2cc(NC(=O)c3nc4ccccc4s3)ccc2OC[C@H](C)NC[C@H]1C`, the figure is 6.75% [at 30 µM]; as for `Nn1cnnc1N/N=C\c1ccc(-c2ccccc2[N+](=O)[O-])o1`, -34.2%. The same measure for `Nc1ccc2c(c1)CC(=O)c1ccccc1S2`: -8.95%. For the compound `COc1ccc2c(c1)OC/C(=C/c1cccs1)C2=O`, the “activity change, negative = inhibition” value was 186%. The same measure for `Cc1cc([N+](=O)[O-])nn1CCCC(=O)Nc1sc2c(c1C(N)=O)CCC(C)C2` (stereo not given): 6.47%; for `O=C(Cn1cc(C(F)(F)F)ccc1=O)Nc1ccc2c(c1)OCO2`: -5.38%; for `Cc1ccc(-c2nc(C)sc2CC(=O)OCC(=O)Nc2cccc([N+](=O)[O-])c2)cc1`: 0.656%.
